Bioassay records (PubChem)
Sampled rows, rich in hits. Any-hit rate of the full collection: about 27%.
CYP2C9 act – human CYP2C9 activators, primary screen, biochemical, luminescence; Cytochrome P450 2C9 (Homo sapiens), P11712; recombinant CYP2C9, luciferin-H conversion; active compounds read high; factor 1 = untreated enzyme, 0 = blocked; activation factor at 5 µM; 96,000 compounds, 1.4% hits;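 active means activation factor of 2 or more for CYP2C9 at a 5 µM dose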
CYP2C9 inhib – blockers of cytochrome P450 2C9 activity – biochemical, luminescence, ADME assay, primary screen | P11712 | AID 777, 2007 | inhibition, % at 5 µM | CYP2C9 Supersomes, luciferin-H conversion | 96,000 compounds, 20% hits;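 active means blocking of liver enzyme CYP2C9 beyond about 50% at 5 µM, limit read from the data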
CYP2C19 act – human CYP2C19 activators, primary screen, biochemical, luminescence | activation factor at 5 µM | 96,000 tested, under 10 active | recombinant CYP2C19, luciferin-H EGE luminescence; active compounds read high; 0 = fully inhibited enzyme, 1 = untreated enzyme | Cytochrome P450 2C19 (Homo sapiens), P33261;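 active means activation factor of at least 2 at 5 µM in the primary screen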
Cav3 T inh – Cav3.2 calcium influx blockers – cell-based, Fluo-4 calcium fluorescence, FDSS, MLSMR library, primary screen; B-score at 10 µM; Cav3.2-expressing cells; active compounds read low; AID 449739, 2010; 100,000 compounds, 4% hits;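 active means single-dose well whose peak fluorescence ratio is a statistical outlier from its plate by either plate-standardised score or position-corrected B-score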
Target sequence (O95180 whole entry, looked up): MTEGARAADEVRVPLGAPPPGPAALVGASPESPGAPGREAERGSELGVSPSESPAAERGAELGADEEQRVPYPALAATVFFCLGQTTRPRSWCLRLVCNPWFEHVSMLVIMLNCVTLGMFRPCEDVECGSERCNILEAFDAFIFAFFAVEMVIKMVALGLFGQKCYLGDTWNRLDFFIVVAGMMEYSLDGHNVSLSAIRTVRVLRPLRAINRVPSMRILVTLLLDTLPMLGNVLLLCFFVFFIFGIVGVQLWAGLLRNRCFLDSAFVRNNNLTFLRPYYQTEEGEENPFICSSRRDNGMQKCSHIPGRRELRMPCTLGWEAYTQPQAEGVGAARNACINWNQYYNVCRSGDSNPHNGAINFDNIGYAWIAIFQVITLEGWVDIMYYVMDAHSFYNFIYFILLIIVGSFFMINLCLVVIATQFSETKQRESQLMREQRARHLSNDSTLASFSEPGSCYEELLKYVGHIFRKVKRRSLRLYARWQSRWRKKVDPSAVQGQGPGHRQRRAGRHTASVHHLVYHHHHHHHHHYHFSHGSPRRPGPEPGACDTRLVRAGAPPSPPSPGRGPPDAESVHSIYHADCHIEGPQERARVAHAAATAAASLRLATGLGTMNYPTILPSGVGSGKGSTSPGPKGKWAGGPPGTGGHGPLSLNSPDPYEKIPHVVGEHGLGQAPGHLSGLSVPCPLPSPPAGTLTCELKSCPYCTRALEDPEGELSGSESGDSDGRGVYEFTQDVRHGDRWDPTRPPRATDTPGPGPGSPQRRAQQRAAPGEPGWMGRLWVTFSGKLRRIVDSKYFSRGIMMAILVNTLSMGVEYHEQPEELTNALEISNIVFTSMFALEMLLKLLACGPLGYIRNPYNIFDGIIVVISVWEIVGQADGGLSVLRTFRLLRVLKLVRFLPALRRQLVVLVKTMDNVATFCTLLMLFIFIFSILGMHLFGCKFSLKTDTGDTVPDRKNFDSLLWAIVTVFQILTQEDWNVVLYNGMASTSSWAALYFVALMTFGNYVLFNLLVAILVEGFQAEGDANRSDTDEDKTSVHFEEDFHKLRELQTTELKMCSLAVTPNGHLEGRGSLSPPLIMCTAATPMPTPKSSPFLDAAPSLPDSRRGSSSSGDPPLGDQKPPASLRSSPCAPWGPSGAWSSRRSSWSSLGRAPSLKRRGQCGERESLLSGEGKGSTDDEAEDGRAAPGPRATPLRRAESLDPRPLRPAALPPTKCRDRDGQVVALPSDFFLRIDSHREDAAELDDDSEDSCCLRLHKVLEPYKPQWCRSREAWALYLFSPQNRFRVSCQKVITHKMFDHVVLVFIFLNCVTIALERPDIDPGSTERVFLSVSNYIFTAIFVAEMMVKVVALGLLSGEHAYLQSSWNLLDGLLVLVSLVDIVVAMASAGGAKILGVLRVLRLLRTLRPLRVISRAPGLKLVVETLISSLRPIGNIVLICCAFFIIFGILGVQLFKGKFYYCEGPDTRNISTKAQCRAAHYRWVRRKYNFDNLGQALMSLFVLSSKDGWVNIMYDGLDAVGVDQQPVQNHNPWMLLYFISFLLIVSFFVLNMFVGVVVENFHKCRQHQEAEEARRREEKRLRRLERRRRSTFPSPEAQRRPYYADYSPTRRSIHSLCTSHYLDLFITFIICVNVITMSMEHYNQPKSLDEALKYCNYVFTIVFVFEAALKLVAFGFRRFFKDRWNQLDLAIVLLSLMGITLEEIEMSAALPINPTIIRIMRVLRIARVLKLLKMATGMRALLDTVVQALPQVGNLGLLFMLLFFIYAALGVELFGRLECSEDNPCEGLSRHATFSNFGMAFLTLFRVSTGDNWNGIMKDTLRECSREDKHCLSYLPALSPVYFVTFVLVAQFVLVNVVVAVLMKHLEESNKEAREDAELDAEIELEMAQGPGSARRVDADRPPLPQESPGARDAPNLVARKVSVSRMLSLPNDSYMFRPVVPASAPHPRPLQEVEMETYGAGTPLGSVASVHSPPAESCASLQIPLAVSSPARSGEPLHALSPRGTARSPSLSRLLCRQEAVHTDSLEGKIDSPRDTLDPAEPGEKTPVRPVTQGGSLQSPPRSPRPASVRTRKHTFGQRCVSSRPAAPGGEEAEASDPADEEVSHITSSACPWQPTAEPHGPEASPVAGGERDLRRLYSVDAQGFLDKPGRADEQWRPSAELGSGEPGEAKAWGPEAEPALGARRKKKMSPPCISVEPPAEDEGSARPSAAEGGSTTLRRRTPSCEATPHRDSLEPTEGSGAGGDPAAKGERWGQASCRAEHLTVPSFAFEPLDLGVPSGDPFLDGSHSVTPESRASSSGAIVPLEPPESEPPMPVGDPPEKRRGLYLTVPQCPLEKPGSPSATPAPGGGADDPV
CYP2C19 inhib – blockers of cytochrome P450 2C19 activity – biochemical, luminescence, ADME assay, primary screen. CYP2C19 Supersomes, luciferin-H EGE luminescence, 30 min. AID 778, 2007. P33261. 96,000 compounds, 21% hits. inhibition, % at 5 µM;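 active means CYP2C19 inhibition above a set limit at 5 µM in the primary screen, cut at about 50% in these data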
Each line names hits and unclear results; the compound was inactive in the other large screens.

N#CC1=C(SCC(=O)NCc2ccccc2)NC(=O)CC1c1ccco1 (centres undefined)	CYP2C9 inhib 88, CYP2C19 inhib 67
O=C(CCCOc1ccccc1)N1CCN(c2ccccn2)CC1	CYP2C9 inhib 69.0, CYP2C19 inhib 79.8
CCSc1nnc(NC(=O)CSc2nccn2-c2cc(C)cc(C)c2)s1	CYP2C9 inhib 50.0
Cc1ccc(CC2CC(=O)N(c3ccncc3)C2=O)cc1 (centres undefined)	CYP2C9 inhib 57, CYP2C19 inhib 94
CC1CCN(C(=S)c2ccc(O)cc2)CC1	none
CCOc1ccccc1NC1=CC(=O)CC(c2ccccc2)C1 (centres undefined)	none
CCOc1ccc(CCNC(=O)C(O)c2ccccc2)cc1 (centres undefined)	CYP2C9 inhib 57
O=C(O)c1cccc(COCC(F)(F)C(F)F)c1	none
Cc1onc(-c2ccccc2Cl)c1C(=O)NCC(=O)O	none
Cc1cc(Oc2nnnn2-c2ccccc2)ccc1Cl	CYP2C9 inhib 61.2, CYP2C19 inhib 58.2
CCCCn1cnc2c([nH]c3ccccc32)c1=O	none
CSc1ccc(-c2c(C#N)c(N)nc3c2CCCC3)cc1	none
CN(C)c1ccc(/C=C/C(O)=C2/C(=O)N(C)C3(C)CC2c2ccccc2O3)cc1 (centres undefined)	Cav3 T inh -6.2
Cc1ccc(OCc2nn3c(-c4n[nH]c5c4CCC5)nnc3s2)cc1	none (no result: Cav3 T inh)
Cc1nc2ncnn2c(C)c1CCC(=O)N1CCOCC1	none
CCc1nnc(NC(=O)CSc2nnc(CNc3cccc(C)c3)n2-c2ccccc2)s1	CYP2C9 inhib 77, CYP2C19 inhib 51
Clc1ccc(Cn2ncc3c(N4CCOCC4)ncnc32)cc1	CYP2C19 inhib 67.1 (no result: Cav3 T inh)
COc1ccc(CCNc2oc(-c3ccc(OC)c(OC)c3)nc2C#N)cc1	CYP2C9 inhib 53, CYP2C19 inhib 52
CC(C)(C)C(=O)NC(Nc1cccc2cccnc12)C(Cl)(Cl)Cl (centres undefined)	CYP2C9 inhib 54, CYP2C19 inhib 54 (no result: Cav3 T inh)
O=C(NC(Nc1ncc(S(=O)(=O)c2ccc([N+](=O)[O-])cc2)s1)(C(F)(F)F)C(F)(F)F)c1ccc(Cl)cc1	CYP2C9 inhib 87.9 (no result: Cav3 T inh)
CC(=O)Nc1ccc(S(=O)(=O)NCCSCc2c(Cl)cccc2Cl)cc1	CYP2C9 inhib 77, Cav3 T inh -5.1, CYP2C19 inhib 73
CCCC(=O)OC1CC(C)N(C(=O)c2ccccc2)c2ccc(C)cc21 (centres undefined)	Cav3 T inh -4.4 (no result: CYP2C9 act, CYP2C9 inhib, CYP2C19 act, CYP2C19 inhib)
COc1ccc(CCCC(=O)NC2CCCCC2C)c(C)c1 (centres undefined)	none
CCN(CC)c1ccc(C2=NNC(=O)CC2C)cc1[N+](=O)[O-] (centres undefined)	CYP2C9 inhib 52
Cc1ccc(C)c(S(=O)(=O)Nc2ccccc2C(=O)Nc2cc(C)on2)c1	CYP2C9 inhib 55
CCN=c1scc(C)n1/N=C/c1ccsc1	CYP2C19 inhib 60.3
CC1CCN(C(=O)CSCC(=O)Nc2nc(-c3cccs3)cs2)CC1	Cav3 T inh -5.7 (no result: CYP2C9 act, CYP2C9 inhib, CYP2C19 act, CYP2C19 inhib)
Cc1nn(C(C)(C)C)c(OC(=O)c2ccc3c(c2)OCO3)c1S(=O)(=O)c1ccccc1	CYP2C9 inhib 82.9, CYP2C19 inhib 61.9
CC(C)(C)NC(=O)CSc1ccc(C(C)(C)C)cc1	none (no result: CYP2C9 act, CYP2C9 inhib, CYP2C19 act, CYP2C19 inhib)
C=CCn1c(CC(=O)OC)csc1=Nc1ccc(C(C)=O)cc1	CYP2C19 inhib 78
Cc1cc2oc(C(=O)N(Cc3ccco3)C3CCS(=O)(=O)C3)cc(=O)c2cc1Cl (centres undefined)	none
CCOC(=O)c1cc(OC(=O)c2cccs2)n(-c2ccccc2)n1	none
Cc1sc2nc(SCC(=O)NCc3ccco3)n(Cc3ccccc3)c(=O)c2c1C	CYP2C9 inhib 59.3
O=C(CSCC(=O)Nc1ccc2ccccc2c1)NCc1ccccc1	none
Cc1ccc([N+](=O)[O-])cc1N/C=C1\CCc2ccccc2C1=O	none
COc1ccc(CCC(=O)NCc2cn3ccsc3n2)cc1	none (no result: CYP2C9 act, CYP2C9 inhib, CYP2C19 act, CYP2C19 inhib)
COc1ccc(NC2=CC(=O)CC(c3ccccc3)C2)c(OC)c1 (centres undefined)	CYP2C19 inhib 62
COCc1cc(=O)[nH]c2cc(NC(=O)C(C)(C)CCl)c(C)cc12	none
CCn1c(CNC(=O)COc2ccc(C(C)C)cc2)nnc1SCC(=O)Nc1ccccc1	Cav3 T inh -4
O=C(Nc1ccc(Cl)c(Cl)c1)OCc1cnc(Cl)s1	none
Cc1ccc(-c2nnc(CSc3nc(C(C)C)nc4sc(C)c(C)c34)o2)cc1	none (no result: CYP2C9 act, CYP2C9 inhib, CYP2C19 act, CYP2C19 inhib)
Cn1ccnc1SCC(=O)c1ccc(Br)cc1	CYP2C19 inhib 93
CCOc1ccc(NC(=O)N2CCC(n3c(=O)[nH]c4ccccc43)CC2)cc1	CYP2C9 inhib 66
COc1cc(OC)cc(OCC(O)Cn2cnc3cc(C)c(C)cc32)c1 (centres undefined)	CYP2C9 inhib 57, CYP2C19 inhib 85 (no result: Cav3 T inh)
COc1ccc(N2CCN(CC(=O)Nc3c(C)cc(C)cc3C)CC2)cc1	none
CC(=O)OCc1nc2sc(C)c(C)c2c(=O)[nH]1	none (no result: CYP2C9 act, CYP2C9 inhib, CYP2C19 act, CYP2C19 inhib)
O=C(Cn1nc(C(F)F)cc1C(F)F)N/N=C/c1ccc2c(c1)OCO2	none
Cc1c(C(=O)NCc2ccc3c(c2)OCO3)oc2ccc(S(=O)(=O)N3CCC(C)CC3)cc12	Cav3 T inh -4.8 (no result: CYP2C9 act, CYP2C9 inhib, CYP2C19 act, CYP2C19 inhib)
COc1ccc(C(=O)NCC(C)(C)SCc2c(C)cc(C)cc2C)cc1	none
CCn1c(O)c(C=NCCN2CCOCC2)sc1=S	none
CCc1sc(-c2c(C#N)c(N)nc3c2CCCCCC3)cc1[N+](=O)[O-]	none
Cc1sc(NC(=O)c2cccc([N+](=O)[O-])c2)c(C(N)=O)c1-c1ccc(C(C)(C)C)cc1	none
CN(C)CCNC(=O)c1ccc(COc2ccc(Cl)cc2Cl)cc1	none
CCOC(=O)c1sc2nc(N3CCOCC3)c3c(c2c1N)CCN(C)C3	none
COC(=O)c1c(-c2ccc(Br)cc2)csc1NC(=O)Cc1ccc(OC)c(OC)c1	CYP2C9 inhib 63
CCOC(=O)c1cnc(-c2ccccc2)nc1Oc1ccccc1	none
COC(=O)CSC1=C(C#N)C(c2ccc(Cl)cc2)C(C(=O)OC)C(=O)N1 (centres undefined)	CYP2C19 inhib 60.8
COc1ccccc1C(=O)Nc1cccc(SC)c1	none (no result: CYP2C9 act, CYP2C9 inhib, CYP2C19 act, CYP2C19 inhib)
O=C(Nc1ccc(Br)c(Cl)c1)C1CC1	none
COc1cc(NC(=O)c2cccc3c2C(=O)N(Cc2cccnc2)C3)cc(OC)c1OC	CYP2C9 inhib 68.7
CCOc1ccc(C(=O)NC(=S)N(Cc2ccccc2)Cc2ccccc2)cc1	CYP2C9 inhib 52.9, Cav3 T inh -4.63
c1ccc(NC2=Nc3ccccc3CC2)cc1	CYP2C19 inhib 67.7
O=C(COC(=O)CCC(=O)c1cccs1)Nc1ccc(S(=O)(=O)N2CCOCC2)cc1	CYP2C9 inhib 88.6
COc1cc(CNCCO)ccc1OCC(=O)Nc1ccc(Br)cc1	none
